Unmarked numbers belong to inactive results. Records with an inconclusive call do not appear. The source made the active and inactive calls. Unless noted, calls follow the shape of the dose curve; as a rule, active = well fitted curve in the direction sought with a large enough effect in the repeat runs; inconclusive = weak or mixed curves; inactive = no such curve, though single readings can be large; an effect the other way counts as inactive or inconclusive.

Among the data in PubChem BioAssay (Tox21) are outcome, Potency and max activation values, retold here.

In assay [1] the target is Thyrotropin-releasing hormone receptor (Homo sapiens) (UniProt P34981). Kind of assay: qHTS assay to identify small molecule agonists of the thyrotropin-releasing hormone receptor (TRHR) signaling pathway (AID 1346891; calls by dose curve;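 also: HEK293 cells expressing TRHR with calcium dye readout; series mostly up to about 58 µM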). Summed up: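 In 1536-format, 1500 TRHR-Hek293 cells per well grew 18 h, took up calcium dye for 2 h at 37 °C, received compound, and were read kinetically; 15-point titrations, triplicates.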
Sequence of Thyrotropin-releasing hormone receptor (Homo sapiens) (P34981 whole entry, looked up): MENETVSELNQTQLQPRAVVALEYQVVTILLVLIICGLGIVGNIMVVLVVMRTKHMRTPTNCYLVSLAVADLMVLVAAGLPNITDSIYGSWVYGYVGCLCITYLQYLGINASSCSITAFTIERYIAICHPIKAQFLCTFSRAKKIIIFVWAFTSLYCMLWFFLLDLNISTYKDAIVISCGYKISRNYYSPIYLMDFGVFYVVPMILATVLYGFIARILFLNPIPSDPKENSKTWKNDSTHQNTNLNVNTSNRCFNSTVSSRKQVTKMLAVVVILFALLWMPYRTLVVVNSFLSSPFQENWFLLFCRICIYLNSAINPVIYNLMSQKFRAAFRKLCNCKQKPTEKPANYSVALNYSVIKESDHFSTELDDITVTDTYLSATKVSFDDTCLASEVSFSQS

Assay [2] can be described thus: Caspase-3/7 induction in HepG2 cells by small molecules, qHTS assay (AID 1346978). Also: nearly all actives have a fitted effect of over 15% in size. The procedure, abridged:
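Caspase-3/7 induction was measured by Caspase-Glo 3/7 luminescence (30 min, room temperature) after a 17 hr compound exposure of wild-type HepG2 cells seeded at 2,000 per well and pre-incubated 5 hr.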

Assay [3] is described as follows: Caspase-3/7 induction in CHO-K1 cells by small molecules, qHTS assay (AID 1346980). Also: nearly all actives have a fitted effect of over 15% in size. The procedure, abridged:
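Luminescent Caspase-Glo 3/7 read (30min, room temperature) quantified apoptosis induction. Cells were wild-type CHO-K1, treated with compound for 17hr at 37 C and 5% CO2.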

A short description of assay [4]: Caspase-3/7 induction in HepG2 cells by small molecules, qHTS cell viability counter screen (AID 1346981). Also: series mostly up to about 92 µM; nearly all actives have a fitted effect of over 30% in size. The procedure, abridged: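 Viability determined by CellTiter-Fluor fluorescence in HepG2 wells also used for the luminescent Caspase-Glo 3/7 read. Compounds were present for 16 hr at 37 C, 5% CO2 before reagent addition.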
Assay [5] has as its target Nuclear receptor subfamily 1 group I member 2 (Homo sapiens) (UniProt O75469). Kind of assay: Human pregnane X receptor (PXR) small molecule agonists, qHTS assay (AID 1346982). Also: nearly all actives have a fitted effect of over 35% in size. Also: potency is read from the fitted curve at half-maximal effect. The procedure, abridged:
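Compound-induced hPXR transactivation of a CYP3A4 luciferase reporter was scored in HepG2 PXR-Luc cells over 24 hr at 37 C, 5% CO2, by luminescence.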

The target in assay [6] is Cytochrome P450 2D6 (Homo sapiens) (UniProt P10635). Description: Cytochrome P450 Family 2 Subfamily D Member 6 (CYP2D6) small molecule antagonists: luciferase reporter qHTS assay (AID 1671196). Also: nearly all actives have a fitted effect of over 50% in size. Also: potency is read from the fitted curve at half-maximal effect. The procedure, abridged:
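Each well received CYP2D6 with its proluciferin substrate and chemical, sat 10 min, then got NADPH regeneration solution for 1 h at room temperature. Luminescence in RLU served as the activity measure.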

The target of assay [7] is Cytochrome P450 2C19 (Homo sapiens) (UniProt P33261). Kind of assay: Cytochrome P450 Family 2 Subfamily C Member 19 (CYP2C19) small molecule antagonists: luciferase reporter qHTS assay (AID 1671197). Also: nearly all actives have a fitted effect of over 65% in size. Also: potency is read from the fitted curve at half-maximal effect. The procedure, abridged:
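Compounds were tested on CYP2C19 activity via proluciferin conversion to luciferin. The 37C, 1 h reaction followed NADPH addition; detection reagent stopped it.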

Assay [8] has as its target Cytochrome P450 2C9 (Homo sapiens) (UniProt P11712). Description: Cytochrome P450 Family 2 Subfamily C Member 9 (CYP2C9) small molecule antagonists: luciferase reporter qHTS assay (AID 1671198). Also: nearly all actives have a fitted effect of over 50% in size. Also: potency is read from the fitted curve at half-maximal effect. Summed up: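 Enzyme-substrate mix preincubated with compound 10 min at room temperature; reaction started with NADPH regeneration solution, 1 h 37C. Luminescent luciferin product read after 20 min detection reagent.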

For assay [9], the target named is Voltage-gated inwardly rectifying potassium channel KCNH2 (Homo sapiens) (UniProt Q12809). Description: Human Ether-a-go-go-Related Gene (hERG) channel small molecule antagonists: fluorescence cell-based qHTS assay (AID 1671200). Also: nearly all actives have a fitted effect of over 50% in size. Also: potency is read from the fitted curve at half-maximal effect. Summed up: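 Measured: Tl+ flux via fluorescence (480/540 nm) in hERG-expressing U2OS cells after 1 h dye loading at room temperature.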
Sequence of Voltage-gated inwardly rectifying potassium channel KCNH2 (Homo sapiens) (Q12809 whole entry, looked up): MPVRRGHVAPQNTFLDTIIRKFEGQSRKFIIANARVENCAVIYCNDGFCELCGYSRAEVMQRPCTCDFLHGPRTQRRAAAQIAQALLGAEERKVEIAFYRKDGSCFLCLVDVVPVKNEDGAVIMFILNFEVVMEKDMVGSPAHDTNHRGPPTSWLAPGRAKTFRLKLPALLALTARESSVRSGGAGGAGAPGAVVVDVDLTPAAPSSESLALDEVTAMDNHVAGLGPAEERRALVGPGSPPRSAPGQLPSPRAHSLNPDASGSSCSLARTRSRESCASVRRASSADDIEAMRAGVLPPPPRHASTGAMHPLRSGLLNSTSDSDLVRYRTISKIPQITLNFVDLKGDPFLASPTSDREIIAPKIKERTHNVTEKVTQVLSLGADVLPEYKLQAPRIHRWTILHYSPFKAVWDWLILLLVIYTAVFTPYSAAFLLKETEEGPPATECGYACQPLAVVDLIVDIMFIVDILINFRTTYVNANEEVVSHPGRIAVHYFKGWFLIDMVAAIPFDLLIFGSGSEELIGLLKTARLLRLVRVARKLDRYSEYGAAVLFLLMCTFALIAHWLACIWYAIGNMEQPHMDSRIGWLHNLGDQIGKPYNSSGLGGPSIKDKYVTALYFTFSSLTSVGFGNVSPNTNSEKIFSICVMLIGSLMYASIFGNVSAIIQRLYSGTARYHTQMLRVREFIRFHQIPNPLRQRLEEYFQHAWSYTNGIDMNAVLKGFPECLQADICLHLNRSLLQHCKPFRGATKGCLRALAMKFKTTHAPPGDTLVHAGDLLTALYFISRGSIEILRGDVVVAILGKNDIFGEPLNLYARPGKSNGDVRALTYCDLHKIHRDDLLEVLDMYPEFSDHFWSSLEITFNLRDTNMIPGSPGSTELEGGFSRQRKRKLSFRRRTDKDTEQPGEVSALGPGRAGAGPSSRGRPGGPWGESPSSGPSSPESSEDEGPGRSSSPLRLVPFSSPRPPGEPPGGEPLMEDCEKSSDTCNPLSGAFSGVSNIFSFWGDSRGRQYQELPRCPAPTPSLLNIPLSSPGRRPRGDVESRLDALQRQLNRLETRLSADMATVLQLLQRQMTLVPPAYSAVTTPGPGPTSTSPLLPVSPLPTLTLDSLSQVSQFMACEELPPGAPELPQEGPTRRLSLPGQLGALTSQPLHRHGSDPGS

Assay [10] deals with Cytochrome P450 3A4 (Homo sapiens) (UniProt P08684). Description: Cytochrome P450 Family 3 Subfamily A Member 4 (CYP3A4) small molecule antagonists: luciferase reporter qHTS assay (AID 1671201). Also: nearly all actives have a fitted effect of over 50% in size. Also: potency is read from the fitted curve at half-maximal effect. The procedure, abridged: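 Setup: enzyme-substrate mix, compound pin transfer, 10 min RT. Reaction: NADPH regeneration solution, 1 h RT. Readout: detection reagent stops turnover, luminescence measured after 20 min, expressed in relative luminescence units.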
Sequence of Cytochrome P450 3A4 (Homo sapiens) (P08684 whole entry, looked up): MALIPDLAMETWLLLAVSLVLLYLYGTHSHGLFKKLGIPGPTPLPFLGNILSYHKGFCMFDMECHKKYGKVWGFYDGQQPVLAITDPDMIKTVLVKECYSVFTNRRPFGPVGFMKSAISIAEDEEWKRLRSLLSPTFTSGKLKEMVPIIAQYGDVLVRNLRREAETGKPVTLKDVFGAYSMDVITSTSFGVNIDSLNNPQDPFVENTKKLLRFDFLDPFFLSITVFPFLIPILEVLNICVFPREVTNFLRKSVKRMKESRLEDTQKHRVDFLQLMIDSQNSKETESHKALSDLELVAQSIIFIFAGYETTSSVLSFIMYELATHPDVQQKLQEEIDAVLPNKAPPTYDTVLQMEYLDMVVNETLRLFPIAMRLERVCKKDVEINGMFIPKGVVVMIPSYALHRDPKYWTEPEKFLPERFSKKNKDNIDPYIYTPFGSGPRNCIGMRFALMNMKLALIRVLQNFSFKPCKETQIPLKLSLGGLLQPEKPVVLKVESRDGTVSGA

A short description of assay [11]: Caspase-3/7 induction in CHO-K1 cells by small molecules, qHTS cell viability counter screen (AID 1346979). Also: nearly all actives have a fitted effect of over 35% in size. Also: potency is read from the fitted curve at half-maximal effect. Summed up: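 To flag cytotoxic compounds, treated CHO-K1 wild-type cells were given CellTiter-Fluor at 16hr and read fluorescently after 1hr at 37C; the caspase-3/7 luminescence was measured in these same wells.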
In assay [12] the target is Cytochrome P450 1A2 (Homo sapiens) (UniProt P05177). Description: Cytochrome P450 Family 1 Subfamily A Member 2 (CYP1A2) small molecule antagonists: luciferase reporter qHTS assay (AID 1671199). Also: nearly all actives have a fitted effect of over 50% in size. Also: potency is read from the fitted curve at half-maximal effect. The procedure, abridged: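 Enzymatic CYP1A2 assay, human, luminescent: 10 min compound–enzyme–substrate preincubation, 1 h NADPH-dependent turnover, 20 min detection step, room temperature throughout. Reduced light indicates lower CYP1A2 activity.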
Sequence of Cytochrome P450 1A2 (Homo sapiens) (P05177 whole entry, looked up): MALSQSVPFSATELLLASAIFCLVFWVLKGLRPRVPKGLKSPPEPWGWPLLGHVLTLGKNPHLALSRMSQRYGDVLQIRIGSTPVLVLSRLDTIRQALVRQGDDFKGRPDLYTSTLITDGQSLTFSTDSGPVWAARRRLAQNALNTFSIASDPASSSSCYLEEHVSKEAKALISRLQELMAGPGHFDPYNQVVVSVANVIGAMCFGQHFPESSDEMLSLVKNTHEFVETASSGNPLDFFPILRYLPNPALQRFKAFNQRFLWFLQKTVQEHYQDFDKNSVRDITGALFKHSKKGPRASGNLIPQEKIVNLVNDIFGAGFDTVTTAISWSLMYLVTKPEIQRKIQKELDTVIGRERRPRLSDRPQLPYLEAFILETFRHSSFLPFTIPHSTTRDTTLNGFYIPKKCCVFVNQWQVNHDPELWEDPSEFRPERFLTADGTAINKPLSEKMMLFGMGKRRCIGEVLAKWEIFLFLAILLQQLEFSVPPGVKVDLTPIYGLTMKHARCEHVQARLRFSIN

Assay [13] can be described thus: Human pregnane X receptor (PXR) small molecule agonists, qHTS cell viability counter screen (AID 1346977). Also: nearly all actives have a fitted effect of over 50% in size. Summed up:
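Readout is CellTiter-Fluor fluorescence from PXR-Luc HepG2 cells. Plated cells rested 5hr, then were treated with compounds for 24hr at 37C and 5% CO2, with reagent present during the last hour.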

The target of assay [14] is Nuclear receptor subfamily 1 group I member 2 (Rattus norvegicus) (UniProt Q9R1A7). Description: Rat pregnane X receptor (rPXR) activation by small molecules, qHTS assay (AID 1346983). Also: nearly all actives have a fitted effect of over 20% in size. The settings on record: rPXR luciferase reporter cells, One-Glo luminescence, 24 h; max activation: stronger effect = higher value. Summed up:
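Luminescent readout (One-Glo luciferase, 30 min room temperature) followed 24 hr compound treatment at 37 C of rPXR cells plated 2,000 per well and preincubated 5hr; qHTS format with compounds delivered in DMSO.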

In assay [15] the target is Nuclear receptor subfamily 1 group I member 2 (Homo sapiens) (UniProt O75469). Description: CYP3A4 induction through human pregnane X receptor (PXR) by small molecules, qHTS assay (AID 1346984). Also: nearly all actives have a fitted effect of over 40% in size. Summed up:
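Readings come from a luciferase reporter: DPX-2 cells, which are HepG2 cotransfected with PXR and a CYP3A4-promoter construct, were exposed to test compounds for 24 h at 37C before One-Glo detection.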

Assay [16] shares this target. Description: Human pregnane X receptor (PXR) activation by small molecules, qHTS assay (AID 1346985). Also: nearly all actives have a fitted effect of over 40% in size. Summed up:
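DPX-2 cells (HepG2 co-transfected with a PXR response element and a CYP3A4-promoter luciferase construct) were seeded at 2,000 per well, rested 5 hr at 37C, then exposed to DMSO-dissolved compounds for 24 hr. Activation was read as luciferase luminescence.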
% is scaled to controls: 0 for no effect and ±100 for the full control effect.

Sequence of Cytochrome P450 2C19 (Homo sapiens) (P33261 whole entry, looked up): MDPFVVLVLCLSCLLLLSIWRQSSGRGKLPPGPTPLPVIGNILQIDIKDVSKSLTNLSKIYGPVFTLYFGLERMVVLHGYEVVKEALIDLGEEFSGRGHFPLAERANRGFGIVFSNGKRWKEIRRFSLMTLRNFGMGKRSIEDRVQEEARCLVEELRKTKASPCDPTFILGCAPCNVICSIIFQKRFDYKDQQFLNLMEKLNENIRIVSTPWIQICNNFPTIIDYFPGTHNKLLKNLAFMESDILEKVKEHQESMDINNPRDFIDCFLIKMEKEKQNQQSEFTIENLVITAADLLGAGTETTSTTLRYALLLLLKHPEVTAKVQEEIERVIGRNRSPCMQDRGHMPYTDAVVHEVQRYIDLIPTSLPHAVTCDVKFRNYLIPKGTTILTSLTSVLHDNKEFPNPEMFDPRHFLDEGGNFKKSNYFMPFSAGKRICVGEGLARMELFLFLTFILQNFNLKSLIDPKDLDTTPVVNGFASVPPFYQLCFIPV
Sequence of Nuclear receptor subfamily 1 group I member 2 (Rattus norvegicus) (Q9R1A7 whole entry, looked up): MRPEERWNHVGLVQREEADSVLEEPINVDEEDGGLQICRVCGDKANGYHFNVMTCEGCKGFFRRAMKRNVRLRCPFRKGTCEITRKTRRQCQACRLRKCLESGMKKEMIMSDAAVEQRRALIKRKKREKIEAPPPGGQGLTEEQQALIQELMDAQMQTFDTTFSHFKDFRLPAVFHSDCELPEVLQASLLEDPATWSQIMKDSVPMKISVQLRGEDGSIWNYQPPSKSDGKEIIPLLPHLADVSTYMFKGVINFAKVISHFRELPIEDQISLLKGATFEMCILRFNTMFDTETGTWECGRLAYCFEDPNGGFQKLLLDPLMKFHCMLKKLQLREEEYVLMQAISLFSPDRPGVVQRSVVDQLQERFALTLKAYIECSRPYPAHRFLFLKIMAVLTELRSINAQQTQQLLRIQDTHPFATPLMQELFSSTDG
Sequence of Cytochrome P450 2D6 (Homo sapiens) (P10635 whole entry, looked up): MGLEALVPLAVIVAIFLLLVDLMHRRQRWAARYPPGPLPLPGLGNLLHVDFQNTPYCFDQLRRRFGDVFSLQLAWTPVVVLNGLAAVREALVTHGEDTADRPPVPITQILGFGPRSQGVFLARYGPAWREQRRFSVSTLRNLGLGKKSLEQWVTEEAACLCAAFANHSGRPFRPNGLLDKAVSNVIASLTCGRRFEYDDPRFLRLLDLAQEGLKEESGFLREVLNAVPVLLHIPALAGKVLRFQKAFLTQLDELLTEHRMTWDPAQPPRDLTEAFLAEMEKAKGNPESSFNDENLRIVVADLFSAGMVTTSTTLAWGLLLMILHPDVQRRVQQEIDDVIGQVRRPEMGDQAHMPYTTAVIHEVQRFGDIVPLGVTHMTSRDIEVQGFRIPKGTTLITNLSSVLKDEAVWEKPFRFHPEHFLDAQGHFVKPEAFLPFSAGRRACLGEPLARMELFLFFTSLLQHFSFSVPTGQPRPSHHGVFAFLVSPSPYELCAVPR
Sequence of Nuclear receptor subfamily 1 group I member 2 (Homo sapiens) (O75469 whole entry, looked up): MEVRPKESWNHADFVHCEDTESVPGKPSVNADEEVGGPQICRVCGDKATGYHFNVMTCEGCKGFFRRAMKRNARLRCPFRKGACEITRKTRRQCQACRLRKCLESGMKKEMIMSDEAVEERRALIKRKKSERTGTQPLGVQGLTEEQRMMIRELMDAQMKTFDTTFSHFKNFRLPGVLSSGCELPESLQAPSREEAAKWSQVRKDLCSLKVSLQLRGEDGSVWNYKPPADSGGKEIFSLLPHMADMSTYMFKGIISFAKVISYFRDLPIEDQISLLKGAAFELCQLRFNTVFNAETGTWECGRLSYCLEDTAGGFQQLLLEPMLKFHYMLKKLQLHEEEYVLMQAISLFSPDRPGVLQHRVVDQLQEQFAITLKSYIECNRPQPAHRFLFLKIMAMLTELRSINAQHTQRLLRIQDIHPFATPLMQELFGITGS
Sequence of Cytochrome P450 2C9 (Homo sapiens) (P11712 whole entry, looked up): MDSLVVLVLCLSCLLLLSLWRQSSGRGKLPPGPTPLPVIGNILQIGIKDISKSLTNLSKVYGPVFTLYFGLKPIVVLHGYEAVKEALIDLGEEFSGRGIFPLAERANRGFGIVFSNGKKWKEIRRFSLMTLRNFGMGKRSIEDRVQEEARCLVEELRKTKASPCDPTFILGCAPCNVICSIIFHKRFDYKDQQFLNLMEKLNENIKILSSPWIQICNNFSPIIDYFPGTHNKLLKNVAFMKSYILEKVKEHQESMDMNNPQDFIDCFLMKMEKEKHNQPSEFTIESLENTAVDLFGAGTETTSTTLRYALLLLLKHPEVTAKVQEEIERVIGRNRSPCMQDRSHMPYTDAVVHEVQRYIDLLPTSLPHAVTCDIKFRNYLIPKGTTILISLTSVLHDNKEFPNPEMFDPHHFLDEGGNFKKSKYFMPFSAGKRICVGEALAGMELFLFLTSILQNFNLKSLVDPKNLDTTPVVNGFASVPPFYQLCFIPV

As for `CCCCCO`, the call in assay [1] was inactive. In addition, the Potency entry in [2], in assay [3], in assay [4], in assay [5], in assay [6] and in assay [7] was “inactive” each time. The Potency result in assay [8], in assay [9] and in assay [10] was “inactive” in each case.
In the case of `CCCCCCCCOCCCN`, the compound was classed as inactive in assay [1]. In addition, the Potency result in [11], in [3], in assay [4] and in assay [5] was “inactive” each time. Also, the Potency in assay [6] is 6.33 µM (active); in [7] it was 2 µM (active); in assay [8], 28.3 µM (active); in [12] it was 6.33 µM (active); in [9], 43.6 µM (active).
In the case of `O=C(O)c1ccccc1[N+](=O)[O-]`, the compound was called inactive in [1]. Also, the Potency entry in [11], in assay [4], in assay [5], in assay [6], in assay [7] and in assay [8] was “inactive” each time. The Potency result in assay [12], in assay [9] and in assay [10] was “inactive” in each case.
For `NC(=O)c1cc[n+](CC2=C(C(=O)[O-])N3C(=O)[C@@H](NC(=O)Cc4cccs4)[C@H]3SC2)cc1`, the Potency result in assay [13], in [2], in assay [11], in assay [3], in [4] and in assay [5] was “inactive” each time. In addition, the Potency entry in assay [15], in [16], in assay [6], in [7], in assay [8] and in assay [12] was “inactive” throughout. The Potency result in [9] and in assay [10] was “inactive” each time. Besides, the max activation in assay [14] is -2.94%.
Take `S=c1[nH][nH]c(=S)s1`: the call in assay [1] was inactive. For the same compound, the Potency result in [2], in [11], in assay [3], in [4], in [5] and in assay [12] was “inactive” in each case. Further, the Potency entry in assay [9] and in assay [10] was “inactive” throughout. Moreover, the Potency is 22.4 µM (active) in [7] and 20 µM (active) in [8].
In the case of `Clc1cc(Cl)c2c(c1)N=C1CCCCCN1C2`, the result in [1] was inactive. Further, the Potency result in assay [2], in [11], in assay [3], in assay [4], in [8] and in assay [10] was “inactive” throughout. The Potency in assay [5] was 29.8 µM (active); in [6], 2.75 µM (active); in assay [12], 5.49 µM (active); in assay [9] it was 9.52 µM (active).
As to `C(/C=C/C=C/Nc1ccccc1)=Nc1ccccc1`, the compound was called inactive in assay [1]. Also, the Potency result in [2], in assay [11], in assay [4], in assay [7] and in assay [9] was “inactive” throughout. The Potency in [6] was 71 µM (active).
As to `Oc1ccc(CCNCCCCCCNCCc2ccccc2)cc1O`, the compound was called inactive in assay [1]. The Potency entry in [2], in assay [3], in [4], in assay [5], in assay [12] and in [9] was “inactive” each time. Moreover, in assay [10], the Potency entry is “inactive”. Also, in assay [6], the Potency is 15.5 µM (active).
Consider `CC/C=C/CCO`, for which, in [1], the compound was classed as inactive. Besides, the Potency entry in assay [11], in assay [3], in assay [4], in [5], in assay [6] and in [7] was “inactive” in each case. Moreover, the Potency entry in assay [8] and in [10] was “inactive” each time. For the same compound, the Potency in assay [12] is 36.2 µM (active).
With `CCC(C(=O)O)c1ccc(N2Cc3ccccc3C2=O)cc1` (stereo not given), the outcome in [1] was inactive. Also, the Potency result in assay [2], in assay [3], in assay [4], in assay [9] and in [10] was “inactive” each time. Besides, the Potency in [5] is 4.73 µM (active); in assay [6] it was 15.5 µM (active); in [7], 21.9 µM (active).
With `CC(C(=O)O)c1ccc2c(c1)Cc1cccnc1O2` (stereo not given), the result in assay [1] was inactive. The Potency result in assay [2], in assay [11], in assay [3], in [4], in assay [6] and in assay [7] was “inactive” throughout. The Potency entry in [8], in assay [12], in assay [9] and in assay [10] was “inactive” throughout. In addition, the max activation in assay [14] is -0.373%.
As to `C=C[Si](OCC)(OCC)OCC`, the result in assay [1] was inactive. Further, the Potency result in assay [2], in assay [11], in [3], in assay [4] and in assay [9] was “inactive” throughout.
For `CCCCCCCCCCCCSCCOCCO`, in [1], the compound was called inactive. For the same compound, the Potency entry in [2], in [11], in [3], in assay [4], in assay [15] and in assay [16] was “inactive” in each case. Also, the Potency result in assay [6], in assay [9] and in assay [10] was “inactive” each time. The max activation in [14] is -0.35%. The Potency in [8] was 24.5 µM (active); in assay [12] it was 15.5 µM (active).
Turning to `CCCCCCCCS`, the Potency result in [13], in [2], in assay [11], in assay [3], in [4] and in assay [5] was “inactive” throughout. The Potency entry in assay [6], in assay [7], in assay [8], in [12], in [9] and in assay [10] was “inactive” throughout.
Take `Cc1cccc(C)c1NC(=O)CN1CCCC1`: the Potency entry in assay [13], in assay [2], in [11], in assay [3], in [4] and in assay [5] was “inactive” in each case. Also, the Potency result in [15], in assay [16], in assay [7], in assay [8], in assay [12] and in [9] was “inactive” throughout. Besides, the Potency entry in assay [10] was “inactive”. Moreover, the max activation in assay [14] was -2.58%. In assay [6], the Potency was 15.5 µM (active).
As for `C[C@H](N)C(=O)N[C@@H](C)C(=O)NC1[C@H]2CN(c3nc4c(cc3F)c(=O)c(C(=O)O)cn4-c3ccc(F)cc3F)C[C@@H]12` (stereo not given in full), the outcome in [1] was inactive. For the same compound, the values for the Potency in [11], in assay [5] and in assay [10] were 7.5 µM (active), 21.1 µM (active) and 12.3 µM (active), respectively. The Potency entry in assay [3], in [6], in assay [7], in assay [8] and in [9] was “inactive” in each case.
On to `CS(C)=O`, for which the Potency result in assay [13], in [2], in [11], in [3], in assay [4] and in assay [5] was “inactive” in each case. The Potency result in assay [6], in assay [7], in [12], in assay [9] and in assay [10] was “inactive” in each case.
